Bioassay records (PubChem)
IL1B secr inh: inhibitors of inflammasome signaling (IL-1 beta secretion); THP-1 LPS/ATP IL-1B secretion, AlphaLISA, 16 h; hits give low values; activity change, % at 57.5 µM; 360,000 compounds, 4.7% hits; AID 743279; in the data active means activity change below about -50%; inconclusive means mostly about -30% to -49%; further: on the % scale 0 is the no-effect control and ±100 the full control effect
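THP-1 cells pretreated 1 hr with compounds (up to 57.5 uM final), then stimulated with LPS (250 ng/mL final) plus ATP (1.25 mM final); secreted IL-1B measured by AlphaLISA after 16 hr, decreased signal indicating inhibition.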
SW480 rereplic: DNA re-replication induction in SW480 cells; SW480 DNA re-replication, Hoechst DNA content imaging, 48 h; 340,000 compounds, 1.8% hits; Potency, µM (top dose mostly 46.1 µM), for the others: at the highest dose re-replication activation, most hits filed as activators; AID 624297; further: potency means the concentration at half of the fitted maximal effect; % of control where 0% means no effect; nearly all actives have a fitted effect of over 55% in size
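Compounds, transferred as 23 nL by pin tool, were incubated with cells for 48 hr; DNA content per nucleus was then quantified by Hoechst staining and fluorescence plate imaging.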
DT40 TDP1 CPT: growth inhibition of DT40 Tdp1-/-;hTDP1 cells with camptothecin (screen for TDP1 inhibitors); chicken DT40 Tdp1-/-;hTDP1 cells + 20 nM CPT, ATP luminescence, 48 h; 420,000 compounds, 12% hits; Potency, µM (highest dose often 46.2 µM), without a hit: at the highest dose activity change, negative = growth inhibition, usual class: inhibitors; further: potency means the concentration at half of the fitted maximal effect; on the % scale 0 is the no-effect control and ±100 the full control effect; nearly all actives have a fitted effect of over 55% in size
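Cell growth measured by CellTiter-Glo luminescence after a minimum 48 h, 37 C compound exposure with 20 nM CPT in Tdp1-knockout DT40 cells stably expressing hTDP1, seeded 400/well; qHTS titration format.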
Chronic BCR inh: chronic active BCR signaling inhibition. ABC-DLBCL IkBa-CBG/CBR reporter, luminescence ratio, 4 h. Potency, µM (highest dose often 46.1 µM), for inactives: at the highest dose activity change, negative = inhibition, hits mostly inhibitors. 340,000 compounds, 0.05% hits. AID 493014; active means well fitted inhibition curve with a large enough effect in the signal ratio, with a control signal flat, not every such curve was filed as active; inconclusive means small, poorly fitted or top-dose-only effect, or effect the other way, or a change in a side signal; the % refers to the signal ratio;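 further: potency means the concentration at half of the fitted maximal effect; plate controls were basal doxycycline-induced cells for no effect and cells given 10 µM MG132 for full effect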
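Cell line TMD8 (human ABC DLBCL), stably expressing tet-inducible CBG68-IkBa fusion and CBR; IMDM/0.5% FBS; cpd up to 46 uM; dox induction, 4 h, 37C/5% CO2; dual luminescence; green/red ratio; MG132 control.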
MCF10A rerep: induces DNA re-replication in MCF 10a normal breast cells | MCF 10A DNA re-replication, Hoechst nuclear intensity, 48 h | Potency, µM (series often up to 46.1 µM), for the others: at the highest dose activity, positive = re-replication, usual class: activators | 350,000 compounds, 2.9% hits | AID 624296; further: potency means the concentration at half of the fitted maximal effect; % of control where 0% means no effect; nearly all actives have a fitted effect of over 50% in size
DT40 TDP1 no CPT: qHTS for Inhibitors of human tyrosyl-DNA phosphodiesterase 1 (TDP1): qHTS in cells in absence of CPT; DT40 Tdp1-/- hTDP1 cells, no CPT, ATP luminescence, 48 h; Potency, µM (top dose mostly 46.2 µM), for inactives: at the highest dose activity change, negative = growth inhibition, most hits filed as inhibitors; 420,000 compounds, 15% hits; AID 686978, 2013; further: potency means the concentration at half of the fitted maximal effect; on the % scale 0 is the no-effect control and ±100 the full control effect; nearly all actives have a fitted effect of over 55% in size
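A cellular qHTS used chicken DT40 cells lacking endogenous Tdp1 but carrying stably transfected human TDP1. Compounds were applied without camptothecin, and cell growth kinetics were judged by ATP-dependent luminescence after ≥48 hr.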
Active calls of the source: *; ? = inconclusive; . = not tested or not shown; [ ] = remark or other dose. This is a sample that favours compounds with a hit; in the whole collection about 19% have one here. Unless noted, the call rests on the fitted dose curve; in most records, active means well fitted curve in the direction sought with a large enough effect; inconclusive means small, poorly fitted or top-dose-only effect, or another doubt; inactive means no such curve, though single readings can be large; an effect the other way counts as inactive or inconclusive.

SMILES	IL1B secr inh	SW480 rereplic	DT40 TDP1 CPT	Chronic BCR inh	MCF10A rerep	DT40 TDP1 no CPT
Cc1ccccc1NC(=S)N/N=C/c1ccc(O)cc1O	71.7	18.9%	10.3µM*	?	17.7%	9.2µM*
O=C(CSc1n[nH]c(-c2cc(Cl)ccc2Cl)n1)NCCN1C(=O)CSC1=O	15.1	-2.3%	?	?	0.6%	-21.1%
COc1ccccc1NC(=O)C(=O)N/N=C(\C)CC(=O)Nc1ccccc1C(F)(F)F	14.5	-1.2%	4.4%	?	2.0%	-13.0%
COc1ccc(OC)c(CNC(=O)Cn2ncc3c([nH]c4ccc(C)cc43)c2=O)c1	.	.	-13.1%	.	.	-3.3%
CCOc1ccccc1NC(=O)COC(=O)C12CC3CC(CC(O)(C3)C1)C2	7.1	-2.9%	-27.8%	-16.9%	2.5%	-28.7%
CCOc1ccc(OCCC(=O)OCC(=O)NC2CCCC2)cc1	13.2	-6.3%	-7.8%	1.3%	-5.6%	-13.0%
CCCn1c2ccccc2c2cnn(CC(=O)NCCc3cc(OC)ccc3OC)c(=O)c21	.	.	?	.	.	16.4µM*
O=C(CCC1CCCCC1)NCCS(=O)(=O)N1CCN(c2ccccc2)CC1	-0.4	1.4%	?	-1.1%	1.7%	-28.5%
CC(=O)c1ccc(NC(=O)CSc2nnc3ccc(-c4ccc(F)cc4)nn23)cc1	.	.	-9.3%	-0.6%	.	2.0%
COc1cccc(NC(=S)N2CCCN(Cc3ccc(F)cc3)C2)c1	-13.2	2.9%	-9.6%	5.2%	24.7%	23.1µM*
CC(C)Oc1ccc(CNC(=O)c2ccc(NC(=O)N3CC(C)Sc4ccccc43)cc2)cc1 (centres undefined)	.	.	20.6µM*	.	.	-106.0%
Cc1cc(C(=O)CSc2nc3ccc(Cl)cc3[nH]2)c(C)n1Cc1ccco1	12.3	-5.5%	20.6µM*	.	?	18.4µM*
Cc1ccc(OCCNC(=O)c2ccccc2F)cc1	29.3	-6.3%	10.1%	5.9%	-11.1%	-17.7%
COc1cc(C2C3=C(COC3=O)Oc3cc4c(cc32)OCO4)ccc1O (centres undefined)	28.2	1.84µM*	0.82µM*	.	?	0.581µM*
COc1ccc(NC(=O)c2ccco2)cc1NC(=O)c1ccccc1[N+](=O)[O-]	-9.2	-25.5%	-2.1%	?	-18.1%	8.8%
Cc1ccc(Cl)cc1NC(=O)CCN1C(=O)C2C3CCC(C3)C2C1=O (centres undefined)	7.1	1.8%	10.0%	-8.6%	4.0%	2.8%
Cc1ccc(C(C)C)c(OCC(=O)NCC(c2cccs2)N2CCOCC2)c1 (centres undefined)	?	-683.7%	25.9µM*	3.7%	?	13µM*
O=C1CCCN1c1ccc(S(=O)(=O)NCCOc2ccccc2)cc1	0.0	1.7%[9.22 µM]	?	?	-3.4%	11.2µM*
Cc1cccc(C)c1-c1ccc(CN2C(CC(C)C)C(=O)N(Cc3cn(CCO)nn3)CCS2(=O)=O)cc1 (centres undefined)	-56.7*	78.1%	?	.	?	?
COc1cccc(N2CCN(C(=O)CCCn3c(=O)[nH]c4ccc(Br)cc4c3=O)CC2)c1	.	.	20.6µM*	.	.	6.51µM*
COc1ccc(N(CC(=O)NCc2ccco2)S(=O)(=O)c2ccc(C)cc2)cc1	0.0	?	-8.9%	3.4%	?	?
C=CCN(CC=C)C(=O)c1cccc(S(=O)(=O)N2c3ccccc3CC2C)c1 (centres undefined)	26.6	-0.4%	16.4µM*	-0.2%	-0.2%	16.4µM*
CCN(CC(=O)Nc1ccc(NC(C)=O)cc1)C(=O)CCCOc1ccc(C(C)(C)C)cc1	-1.0	-4.1%	18.4µM*	?	?	23.1µM*
O=C(Nc1ccc(Cl)cc1)NC1CCCC1Cc1ccco1 (centres undefined)	-89.4*	4.0%	-19.6%	?	11.3%	?
